{"source": "PubChem BioAssay (NCATS)", "note": "Inconclusive results are not listed. Activity calls are given as the source filed them. Calls come from the whole dose curve; as a rule, active = well fitted curve in the direction sought with a large enough effect; inconclusive = small, poorly fitted or top-dose-only effect, or another doubt; inactive = no such curve, though single readings can be large or run the other way."}
{"molecular_target": "Glucagon-like peptide 1 receptor (Homo sapiens) (UniProt P43220)", "sequence (P43220 whole entry, looked up)": "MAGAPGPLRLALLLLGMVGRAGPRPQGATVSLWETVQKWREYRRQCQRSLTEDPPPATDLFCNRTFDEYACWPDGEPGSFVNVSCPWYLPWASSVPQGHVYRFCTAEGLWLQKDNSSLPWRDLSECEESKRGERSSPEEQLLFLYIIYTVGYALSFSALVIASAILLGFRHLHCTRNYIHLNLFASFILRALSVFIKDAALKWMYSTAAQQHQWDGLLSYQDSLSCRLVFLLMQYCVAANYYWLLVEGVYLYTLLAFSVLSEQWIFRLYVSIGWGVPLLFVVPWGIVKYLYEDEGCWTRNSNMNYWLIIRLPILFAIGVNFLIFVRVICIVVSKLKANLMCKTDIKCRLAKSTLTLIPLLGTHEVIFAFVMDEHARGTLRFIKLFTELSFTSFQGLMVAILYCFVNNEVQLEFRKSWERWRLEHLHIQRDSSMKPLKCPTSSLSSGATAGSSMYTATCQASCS", "experiment": "qHTS of GLP-1 Receptor Agonists: LOPAC Validation (AID 624148);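 note: luminescence from a luciferase reporter switched on by cAMP; higher luminescence signal means agonism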", "details": "GLP-1R agonist cell assay; series mostly up to 46.1 µM", "from_the_text": "The overall goal of this project was to develop a novel assay for discovering small molecule ligands for class B1 G protein-coupled receptors (GPCRs). Very few agonists (or inverse agonists) with generally weak activity for this entire group of physiologically important receptors are known to date. To establish proof-of-principle that this critical bottleneck can be overcome with a suitable screening approach, our studies focused on the class B1 receptor for glucagon-like peptide-1 (GLP-1R), a potential therapeutic target for diabetes and neurodegenerative disease.\nThe assay was developed in a \"mix and measure\" format using a cell-based functional readout. Toward this goal, stably transfected HEK293 cell clones were established that co-express (i) a cAMP-responsive luciferase reporter gene, and (ii) GLP-1Rs that upon ligand interaction either stimulate (agonists) or inhibit (inverse agonists) luciferase activity. In different cell lines to be used for screening, expressed GLP-1Rs are specifically optimized for high sensitivity detection of either weak agonists (hypersensitive receptor) or inverse agonists (constitutively active receptor mutant). In addition, control cell lines were developed that express either the cAMP-responsive reporter gene without recombinant GLP-1Rs (enabling initial exclusion of GLP-1R independent effects of candidate probes), or the reporter gene together with wild type GLP-1Rs (for confirmation of probe activity at this receptor), or the reporter gene in combination with the constitutively active orphan receptor GPR119 (enabling initial exclusion of GLP-1R independent inhibitory effects of candidate inverse agonists).\nTo that end, this assay was optimized for 1536-well format and screened against the MLSMR.\nNIH Molecular Libraries Probe Production Network [MLPCN]\nNIH Chemical Genomics Center [NCGC]\nPI Name: Martin Beinborn, Tufts Medical Center\nIn a white solid 1536-well plate, 6 uL of cells are dispensed in DMEM without phenol red, 10% Nu serum, and 1% pen-strep medium. The plates are then incubated for 12 hours at 37 deg C at 5% CO2 before 23 nL of compounds are added. After a 4-6 hr incubation at37 deg C and 5% CO2, 3 uL of detection reagent are added and after a 12 min incubation at RT, a luminescent read is obtained on the ViewLux."}
{"compound": "CCCN1CCO[C@@H]2c3cc(O)ccc3OC[C@H]21", "outcome": "inactive"}
{"compound": "CN[C@@H]1C[C@@H](c2ccc(Cl)c(Cl)c2)c2ccccc21", "outcome": "inactive"}
{"compound": "NC1CC1c1ccccc1", "note": "(stereo not given)", "outcome": "inactive"}
{"compound": "C[N+]1(C)C2CCC1CC(OC(=O)C(CO)c1ccccc1)C2", "note": "(stereo not given)", "outcome": "inactive"}
{"compound": "c1ccc2sc(C3(N4CCCCC4)CCCCC3)cc2c1", "outcome": "inactive"}
{"compound": "O=C1CCCN1CC#CCN1CCCC1", "outcome": "inactive"}
{"compound": "NCc1cc(=O)[nH]o1", "outcome": "inactive"}
{"compound": "C[C@@H]1O[C@H](C[N+](C)(C)C)C[C@H]1O", "outcome": "inactive"}
{"compound": "CC(C)NC(C)Cc1ccc(I)cc1", "note": "(stereo not given)", "outcome": "inactive"}
{"compound": "C[C@]12CCC3C(CC[C@H]4C[C@H](O)CC[C@]34C)C1CC[C@@H]2C(=O)CO", "note": "(stereo not given in full)", "outcome": "inactive"}
{"compound": "COc1cc(C(O)CN)ccc1O", "note": "(stereo not given)", "outcome": "inactive"}
{"compound": "c1ccc(CCCN2CCN(CCOC(c3ccccc3)c3ccccc3)CC2)cc1", "outcome": "inactive"}
{"compound": "CC[C@@]1(O)C(=O)OCc2c1cc1n(c2=O)Cc2cc3ccccc3nc2-1", "outcome": "inactive"}
{"compound": "CCCN(CCC)[C@@H]1CCc2ccc(O)cc2C1", "outcome": "inactive"}
{"compound": "COc1ccc2c(c[n+](C)c3c4cc5c(cc4ccc23)OCO5)c1OC", "outcome": "inactive"}
{"compound": "NC(CCP(=O)(O)O)C(=O)O", "note": "(stereo not given)", "outcome": "inactive"}
{"compound": "NCCc1c[nH]c2ccc(O)cc12", "outcome": "inactive"}
{"compound": "S=C(NC1CCCCC1)N1CCC(c2cnc[nH]2)CC1", "outcome": "inactive"}
{"compound": "CNCCc1c[nH]c2ccc(O)cc12", "outcome": "inactive"}
{"compound": "CS(=N)(=O)CC[C@H](N)C(=O)O", "note": "(stereo not given in full)", "outcome": "inactive"}
{"compound": "NC1CCc2cc(O)c(O)cc2C1", "note": "(stereo not given)", "outcome": "inactive"}
{"compound": "O=C(O)Cc1cnc[nH]1", "outcome": "inactive"}
{"compound": "NC(=O)CN1CC(O)CC1=O", "note": "(stereo not given)", "outcome": "inactive"}
{"compound": "COC(=O)[C@@H](N)CCCN=C(N)N[N+](=O)[O-]", "outcome": "inactive"}
{"compound": "CC[C@@H](C(N)=O)N1CCCC1=O", "outcome": "inactive"}
{"compound": "NCCc1c[nH]c2ccccc12", "outcome": "inactive"}
{"compound": "O=C(O)CC[N+](=O)[O-]", "outcome": "inactive"}
{"compound": "O=C(N[C@H]1CN2CCC1CC2)c1ccc(Cl)cc1", "outcome": "inactive"}
{"compound": "CC(=O)NCCc1c[nH]c2ccccc12", "outcome": "inactive"}
{"compound": "CC(C)Oc1cccnc1N(C)C1CCN(Cc2ccccc2)CC1", "outcome": "inactive"}
{"compound": "NC(CP(=O)(O)O)C(=O)O", "note": "(stereo not given)", "outcome": "inactive"}
{"compound": "c1ccc(C2(c3ccccc3)CC2C2=NCCN2)cc1", "note": "(stereo not given)", "outcome": "inactive"}
{"compound": "CC(=O)[C@H]1CCC2C3CC[C@H]4C[C@H](O)CC[C@]4(C)C3CC[C@@]21C", "note": "(stereo not given in full)", "outcome": "inactive"}
{"compound": "Cc1c(C(=O)c2cccc3ccccc23)c2cccc3c2n1[C@H](CN1CCOCC1)CO3", "outcome": "inactive"}
{"compound": "C/C=C(/C)C(=O)O[C@H]1C(C)=C2[C@H]([C@@H]1OC(=O)CCCCCCC)[C@@](C)(OC(C)=O)C[C@H](OC(=O)CCC)[C@@]1(O)[C@H]2OC(=O)[C@@]1(C)O", "outcome": "inactive"}
{"compound": "CCCN(CCC)C1CCc2ccc(O)cc2C1", "note": "(stereo not given)", "outcome": "inactive"}
{"compound": "NC(N)=NOCCC(N)C(=O)O", "note": "(stereo not given)", "outcome": "inactive"}
{"compound": "Cn1cnc(CCN)c1", "outcome": "inactive"}
{"compound": "Clc1cnc(Oc2ccc(Oc3ncc(Cl)cc3Cl)cc2)c(Cl)c1", "outcome": "inactive"}
{"compound": "C[C@]12N[C@H](Cc3ccccc31)c1ccccc12", "outcome": "inactive"}
